This passage reports inhibition results from PubChem BioAssay AID624304 (Sanford-Burnham Center for Chemical Genomics, 2012).

The whole screen tested about 360,000 compounds, of which about 1,800 (0.5%) were called active. Only a selection was taken, and actives are over-represented in it overall. Unmarked numbers belong to inactive results.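 Rule for the calls: active = interference check ratio from 0.5 to 1.5 plus GFP to RFP signal ratio inhibition reaching or exceeding a fixed threshold (cut at about 30% in these data, passing the limit was not always enough); inactive = the rest.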

The experiment can be described thus: suppressors of acrylamide-induced Pgst-4::GFP reporter in worms, primary screen, SKN-1 inhibitor project, whole organism, uHTS, GFP/RFP fluorescence ratio, strain VP596 (AID 624304). As to conditions: C. elegans VP596 Pgst-4::GFP/RFP ratio, 24 h, at 21.8 µM, active compounds read high.
Take `CC(Oc1ccc(Cl)cc1)C(=O)OCC(=O)Nc1ncc(Cl)cc1Cl` (stereo not given): the inhibition was 6.67%.

As to `CC(C)(C)C(=O)CSc1nc2ccccc2o1`, the inhibition was -6.68%.

Regarding `Cn1cc(S(=O)(=O)N2CCN(c3ccc(F)cc3)CC2)c(=O)n(C)c1=O`, the inhibition is 1.81%.

On to `CCCc1ccc(S(=O)(=O)N2CCN(C(=O)c3cc(C)on3)CC2)cc1`, for which the inhibition was 12.9%.

As for `O=C(OCC(=O)N1CCOCC1)c1ccc2ccccc2c1`, the inhibition was -11.5%.

Turning to `CCC1CCCCN1C(=O)CSc1nc2c(c(=O)n(C)c(=O)n2C)n1C` (stereo not given), the inhibition is 10.5%.

In the case of `Cc1cc(C)c2nc(-c3cccnc3)cc(C(=O)Nc3ccc(S(=O)(=O)Nc4onc(C)c4C)cc3)c2c1`, the inhibition was 0.27%.

Regarding `OCC[C@H]1C[C@H](O)[C@@H](O)[C@]2(CCCCO2)O1`, the inhibition was -7.25%.

Take `COc1cc(OC)cc(C(=O)OCC(=O)Nc2sccc2C(N)=O)c1`: the inhibition is 0.966%.

With `CCN1C(=O)[C@@H]2[C@@H]3CN(S(=O)(=O)c4ccccc4C)[C@@H](c4ccc(Cl)cc4)[C@@H]3C(=O)C[C@@H]2C1=O`, the inhibition is 2.39%.

In the case of `COCCn1cnc2c1c(=O)n(CC(=O)NN)c(=O)n2Cc1ccccc1`, the inhibition was 5.34%.

On to `C=CCC1(C#N)C(=S)NC(C)=C(C(=O)OCC)C1c1ccccc1` (stereo not given), for which the inhibition is 20.2%.

`O=C(CC(O)(C(F)(F)F)C(F)(F)F)Nc1ccc(Cl)c(Cl)c1`: the inhibition was 50.1% (active).

Turning to `Cc1ccc(NC(=O)Cc2nc(COC(=O)C(C)NS(=O)(=O)c3ccc(C)cc3)cs2)cc1` (stereo not given), the inhibition was -10%.

As to `CN1CCN(C(=O)c2ccc(NC(=O)c3ccc(Br)o3)cc2)CC1`, the inhibition was -9.6%.

For `CCC(C)NC(=O)c1ccccc1NC(=O)c1ccccc1N(C)S(C)(=O)=O` (stereo not given), the inhibition was -2.01%.

Consider `CCCN(CCC)c1ccc(C(O)c2nnc(-c3ccccc3)o2)cc1` (stereo not given), for which the inhibition was 5.96%.

Regarding `O=C(NCCCn1ccnc1)C(=O)NCC1OCCN1S(=O)(=O)c1cc(F)ccc1F` (stereo not given), the inhibition is -7.89%.

As to `CCn1nccc1C(=O)Nc1ccc(Cl)c(Cl)c1`, the inhibition was 44.5% (active).

For `Clc1ccc(Nc2nc(-c3cccs3)cs2)nc1`, the inhibition was 84.2% (active).

Take `COc1ccc(OC)c(/C(C)=N\NC(=O)c2cc3cc(Cl)ccc3n2C)c1`: the inhibition is 1.75%.

In the case of `CC(=O)N(CN1C(=O)C2CC=CCC2C1=O)c1cccc(Cl)c1` (stereo not given), the inhibition is 36.1% (active).

With `O=C(NC(=S)Nc1cccc2c(O)cccc12)c1cccc(Br)c1`, the inhibition is 41.4% (active).

In the case of `Cc1ccc(-c2nc(-c3ccncc3)no2)c(C)c1`, the inhibition is 37% (active).

Take `CC(C)Sc1nc(N)nc2c1ncn2C1OC(CO)C(O)C1O` (stereo not given): the inhibition was 8.48%.

For `CCOC(=O)C1CN(S(=O)(=O)c2ccc(F)cc2)C1`, the inhibition was -3.48%.

For the compound `CC1CCN(c2oc(-c3ccccc3F)nc2C#N)CC1`, the inhibition was 35.4% (active).

For the compound `COc1ccc(Cc2nnc(NC(=O)c3cc(OC)c(OC)c(OC)c3)s2)cc1OC`, the inhibition is -13.7%.

Take `Cc1cccc(N2CCN(C(=O)c3cccc(S(=O)(=O)N4CCc5ccccc5C4)c3)CC2C)c1` (stereo not given): the inhibition was -16.8%.

`CCn1nccc1C(=O)Nc1ccc(S(=O)(=O)NC23CC4CC(CC(C4)C2)C3)cc1`: the inhibition is 5.56%.

On to `COc1ccccc1-c1cc(NC(C)=O)c2ncc(-c3ccc(F)cc3)n2c1`, for which the inhibition is 18.1%.

As for `COc1ncnc2c1N=C1CC(C)(C)CC(N)=C1S2`, the inhibition was 46.6% (active).

Turning to `Nc1nc(NCCCN2CCOCC2)nc(Nc2ccccc2)c1[N+](=O)[O-]`, the inhibition was 5.52%.

On to `O=C(CCCC(=O)N(CC(=O)NC1CCCC1)Cc1ccccc1Cl)Nc1ccccn1`, for which the inhibition was 12%.

Turning to `CN(Cc1ccccc1F)c1cc2c(c3c1ccn3C)C1CCC2O1` (stereo not given), the inhibition is 6.79%.

In the case of `O=C(O)CCCN1C(=O)C2C3c4ccccc4C(c4ccccc43)[C@@H]2C1=O` (stereo not given in full), the inhibition is -5.65%.

As for `OCC(CO)(CO)NCc1ccc(-c2ccccc2)cc1`, the inhibition is 5.37%.

As to `CNC(=O)/C(C#N)=C/c1c(F)cccc1Cl`, the inhibition was 14.6%.

For `CCN(CC)P(=O)(/C(Cl)=C\Nc1c(C)n(C)n(-c2ccccc2)c1=O)N(CC)CC`, the inhibition was 38.6% (active).

Regarding `CSc1ccc(CNC(=O)c2ccc(NC(=O)C3=CSCCO3)cc2)cc1`, the inhibition was 22.9%.

For `COc1cccc(CNC(=O)COc2cc(O)c3c(c2)OC(C)(C)CC3=O)c1`, the inhibition is 8.05%.

As to `NS(=O)(=O)c1ccccc1NC(=O)c1c(O)c2ccccc2[nH]c1=O`, the inhibition is 5.41%.

Turning to `COCCn1c(=NC(=O)c2ccccc2[N+](=O)[O-])sc2cc(S(C)(=O)=O)ccc21`, the inhibition was 0.193%.

Regarding `C=CCC[C@H](Cc1ccc(F)cc1)C(=O)OC[C@@H](Cc1c[nH]c2ccccc12)NC(=O)[C@H](CC=C)CC(=O)N[C@H](CO)Cc1ccccc1`, the inhibition is 1.71%.

Consider `COC(=O)c1ccc(COC(=O)c2c(C)nn(Cc3ccccc3Cl)c2Cl)o1`, for which the inhibition is -0.292%.

On to `CN1CN(C)c2ccc([N+](=O)[O-])c3cccc1c23`, for which the inhibition is 38.8% (active).

Consider `OC(c1ccc(Cl)c(F)c1)c1ncc(-c2ccccc2Cl)[nH]1` (stereo not given), for which the inhibition is 20.6%.

Turning to `O=C(O)CCCN1C(=O)c2ccccc2Sc2ncccc21`, the inhibition is 45.5% (active).

With `CC(C)CN1CC(C)C(=O)N(c2ccccc2)C1=S` (stereo not given), the inhibition was 6.3%.

Turning to `Cc1ccc(-c2noc(-c3ccccc3C(=O)NCC3CCCO3)n2)cc1` (stereo not given), the inhibition was -3.76%.

As to `C#CCN(C[C@H]1[C@H](OC(=O)NC2CCCC2)[C@H](OC(=O)NC2CCCC2)C[C@H]2C(=O)N(c3ccccc3)C(=O)[C@@H]12)S(=O)(=O)c1ccc(C)cc1`, the inhibition was 11.9%.

Regarding `C[C@H]1CN(c2ccc(Br)cc2)C(=O)[C@@H]1CC(=O)Nc1ccc(Br)cc1`, the inhibition is -1.36%.

For `C#Cc1ccc(NC(=O)C2(C)CCN2C(=O)Cc2ccc(-c3ccccc3)cc2)cc1` (stereo not given), the inhibition is 8.15%.

On to `CCCCCCCC(=O)OC(CN1CCCCCC1)CN1CCCC1=O` (stereo not given), for which the inhibition is 0.0276%.

Consider `COc1cccc(NC(=O)C(C)Oc2ccccc2)c1` (stereo not given), for which the inhibition was 51.2% (active).

`COc1ccccc1C1=CC(=O)C[C@H](c2ccc(F)cc2)C1`: the inhibition is 8.41%.

For the compound `Cc1oc(-c2cccc(Cl)c2)[n+]([O-])c1C`, the inhibition is 20.3%.

In the case of `O=C(Nc1ccc2c(c1)CCC2)c1ccc(Br)s1`, the inhibition was 9.29%.

With `CCCOc1ccc(-c2c(C(=O)N/N=C/c3ccco3)nnn2-c2nonc2N)cc1`, the inhibition is 3.6%.

Take `COc1ccccc1C(=O)N(C1=NC(C)CS1)c1ccc(Cl)cc1` (stereo not given): the inhibition is -17.9%.

As for `Cc1ccc(-c2ccnc3nc(Sc4ncc(C(F)(F)F)cc4Cl)nn23)cc1`, the inhibition is 41.4% (active).

As for `O=C(NC1CCCCCCC1)c1cccs1`, the inhibition is 22.3%.

Turning to `CCOC(=O)C1CCCN(C(=O)COc2ccc(N(C)S(=O)(=O)c3ccc(C)cc3)cc2)C1` (stereo not given), the inhibition was -2.11%.

Turning to `CNS(=O)(=O)c1ccc2c(c1)[nH]c(=S)n2C`, the inhibition was 45.2% (active).

Take `Cc1ccc(C)c(S(=O)(=O)N2CC(=O)Nc3ccccc32)c1`: the inhibition was -15.3%.

Take `CCCSC(=S)NC1CCS(=O)(=O)C1` (stereo not given): the inhibition is 10.7%.

`O=C(CSc1ccccc1)Nc1cccc(S(=O)(=O)N2CCCCC2)c1`: the inhibition was 12.9%.

With `CCCCNC(=O)c1onc(CSc2cccc(OC)c2)c1C(=O)O`, the inhibition is -12.1%.

With `O=C(c1ccc(=O)oc1)N1CCC(C(O)(c2ccccc2)c2ccccc2)CC1`, the inhibition is 22.9%.

Take `O=S(=O)(c1cccs1)N1CCc2ccccc2C1`: the inhibition is -31.6%.

With `COc1cccc(NC(=S)C(C#N)=C2N(C)c3ccccc3N2C)c1`, the inhibition was -3.75%.

With `Fc1cccc(Cl)c1COc1ccc(-c2nnco2)cc1`, the inhibition is 23.1%.

Consider `COc1ccccc1N(CCOc1ccccc1)S(=O)(=O)c1ccccc1`, for which the inhibition is 3.24%.

In the case of `COc1ccc2nc(N3CCN(C(=O)c4ccc([N+](=O)[O-])o4)CC3)sc2c1`, the inhibition is 2.32%.

For the compound `COc1cc2[nH]c(=S)n(Cc3ccc(F)cc3)c(=O)c2cc1OC`, the inhibition is -0.963%.

`COc1ccccc1N(C)S(=O)(=O)c1ccc(Cl)c(C(=O)Nc2ccncc2)c1`: the inhibition is 23.4%.

On to `COC(=O)c1[nH]c2ccc(Br)cc2c1NC(=O)Oc1ccccc1`, for which the inhibition is 6.84%.

Turning to `CC(=O)N(CN1C(=O)C2C3C=CC(C3)C2C1=O)c1cccc(Cl)c1` (stereo not given), the inhibition is 16.7%.

As for `O=C(Nc1ccc(-c2nnc(-c3ccccc3)o2)cc1)c1ccc(Br)o1`, the inhibition was 34.6% (active).

With `O=S(=O)(NC1CC2CCC1C2)c1ccc(Cl)cc1` (stereo not given), the inhibition is 8.97%.

As for `Cn1nnc2cc(C(=O)NCCC3=CCCCC3)ccc21`, the inhibition was 35.4% (active).

For `O=C(NCCC1=CCCCC1)c1ccc(Cl)c([N+](=O)[O-])c1`, the inhibition was 7.85%.

Consider `Fc1ccccc1OCCSc1nc2ccccc2o1`, for which the inhibition is 36.2% (active).

On to `COCCn1cnnc1SCC(=O)Nc1cccc(S(=O)(=O)N2CCCCC2)c1`, for which the inhibition is 47% (active).

Take `COc1ccc(NC(=O)C(CC(C)C)NC(=O)C2CCC(C)CC2)cc1` (stereo not given): the inhibition was -11.6%.

For the compound `CCOC(=O)c1cccc(NC(=O)C2CCN(c3ncnc4c3nc3n4CCCCC3)CC2)c1`, the inhibition is -10.7%.

In the case of `OCc1nc(CO)n(Cc2ccccc2)n1`, the inhibition is -5.44%.

With `Cc1cc(NC(=O)CCN2CCN(Cc3ccccc3)CC2)ccc1Br`, the inhibition is 1.51%.

As for `O=C(C1CCN(S(=O)(=O)c2cnc[nH]2)CC1)N1CCN(Cc2ccc3c(c2)OCO3)CC1`, the inhibition was 17.4%.

As for `CN1CCN(C(CNS(=O)(=O)c2cccs2)c2cccnc2)CC1` (stereo not given), the inhibition is -8.82%.

Turning to `COc1ccc(CC(NC(C)=O)C(=O)NC2CCN(C(=O)C3CC3)CC2)cc1OC` (stereo not given), the inhibition is 7.48%.

For the compound `CCCC1C(=O)N2C(N(C)C)=Nc3ccc(C)cc3N2C1=O` (stereo not given), the inhibition is 11.9%.

As to `O=C(Oc1ccc(-c2nc(-c3ccccn3)no2)cc1)c1ccccc1`, the inhibition is 26.9%.

Consider `O=C(CN1C2CCC1CC(NC(=O)C1CC1)C2)NCc1ccccc1` (stereo not given), for which the inhibition is 35.8% (active).

In the case of `Cc1ccc(NC(=O)NC(=O)CSc2nnc(-c3ccc(OC(F)F)cc3)n2N)c(C)c1`, the inhibition is 1.8%.
